# Laboratory results from PubChem BioAssay (EPA / NIEHS).
# “And” between values parts separate entries of the source, which are not always exact repeats. Identical values can stand only once. Inconclusive results are not listed. The source made the active and inactive calls. How the source made its calls: active means hit-call score of the fitted dose curve at least 0.9, where 1 is the maximum; inconclusive means response in the unintended direction; inactive means score below 0.9.
# Target: human Sirtuin 3 (SIRT3), SIRT3 (gene 23410) (UniProt Q9NTG7)
# Sequence (Q9NTG7 whole entry, looked up): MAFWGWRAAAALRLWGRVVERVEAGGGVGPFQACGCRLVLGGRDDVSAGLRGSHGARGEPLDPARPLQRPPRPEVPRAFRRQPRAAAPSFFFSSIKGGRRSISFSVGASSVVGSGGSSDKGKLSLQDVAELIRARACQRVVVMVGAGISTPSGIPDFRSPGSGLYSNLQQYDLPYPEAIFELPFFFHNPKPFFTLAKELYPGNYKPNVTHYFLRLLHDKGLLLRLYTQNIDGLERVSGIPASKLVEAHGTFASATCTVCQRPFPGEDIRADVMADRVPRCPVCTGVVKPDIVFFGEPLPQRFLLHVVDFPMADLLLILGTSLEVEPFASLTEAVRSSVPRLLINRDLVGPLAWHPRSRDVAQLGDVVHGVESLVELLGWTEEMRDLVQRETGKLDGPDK
# Assay: NVS_ENZ_hSIRT3: NovaScreen (NVS) Enzymatic Assay for human Sirtuin 3 (SIRT3) (AID 2283222)
# Summary of the method: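 Cell-free enzyme assay with recombinant protein and fluorescent substrate, product separated by electrophoretic mobility shift; read 1 hour after dosing. Screened in duplicate at 25 uM, then singleton concentration-response up to 50 uM; loss of signal versus DMSO.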
Compound,outcome,AC50
CC(C)[C@H](C(=O)O[C@H](C#N)c1cccc(Oc2ccccc2)c1)c1ccc(Cl)cc1,inactive,
C[Si](Cn1cncn1)(c1ccc(F)cc1)c1ccc(F)cc1,inactive,
COc1ccc(C(=CC(=O)N2CCOCC2)c2ccc(Cl)cc2)cc1OC,inactive,
N#CSCSC#N,inactive,
FC(F)C(F)(F)OCC(Cn1cncn1)c1ccc(Cl)cc1Cl (stereo unspecified),,25 µM (active)
CC[C@H](C)[C@H]1O[C@]2(C=C[C@@H]1C)C[C@@H]1C[C@@H](C/C=C(\C)[C@@H](O[C@H]3C[C@H](OC)[C@@H](O[C@H]4C[C@H](OC)[C@@H](NC)[C@H](C)O4)[C@H](C)O3)[C@@H](C)/C=C/C=C3\CO[C@@H]4[C@H](O)C(C)=C[C@@H](C(=O)O1)[C@]34O)O2,,1.25 µM (active)

# Target: human SRC Proto-Oncogene, Non-receptor Tyrosine Kinase (SRC), SRC (gene 6714) (UniProt P12931)
# Sequence (P12931 whole entry, looked up): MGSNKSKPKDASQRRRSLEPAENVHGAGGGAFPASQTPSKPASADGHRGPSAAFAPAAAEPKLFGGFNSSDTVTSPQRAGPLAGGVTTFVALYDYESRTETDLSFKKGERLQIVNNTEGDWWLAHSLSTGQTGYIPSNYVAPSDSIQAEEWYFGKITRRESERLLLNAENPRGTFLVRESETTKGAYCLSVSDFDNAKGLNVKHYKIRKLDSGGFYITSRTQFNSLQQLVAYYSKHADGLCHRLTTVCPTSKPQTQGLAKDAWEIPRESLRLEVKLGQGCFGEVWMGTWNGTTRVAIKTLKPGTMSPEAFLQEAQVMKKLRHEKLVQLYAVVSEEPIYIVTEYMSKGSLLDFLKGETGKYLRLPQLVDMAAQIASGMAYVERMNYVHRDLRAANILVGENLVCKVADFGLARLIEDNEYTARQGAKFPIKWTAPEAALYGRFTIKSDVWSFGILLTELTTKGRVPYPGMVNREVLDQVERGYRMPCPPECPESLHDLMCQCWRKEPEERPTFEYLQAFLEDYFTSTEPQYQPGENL
# Assay: NVS_ENZ_hSRC: NovaScreen (NVS) Enzymatic Assay for human SRC Proto-Oncogene, Non-receptor Tyrosine Kinase (SRC) (AID 2283223)
# Summary of the method: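 Cell-free kinase activity assay with fluorescent substrate, product separated by electrophoretic mobility shift, read 1 h after dosing. Duplicate single point at 25 uM, then concentration-response up to 50 uM; loss of signal versus DMSO.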
Compound,outcome,AC50
CC(C)[C@H](C(=O)O[C@H](C#N)c1cccc(Oc2ccccc2)c1)c1ccc(Cl)cc1,inactive,
CCNc1nc(Cl)nc(NC(C)(C)C#N)n1,inactive,
CC(C1CC1)C(O)(Cn1cncn1)c1ccc(Cl)cc1 (stereo unspecified),inactive,
CC[C@H](C)[C@H]1O[C@]2(C=C[C@@H]1C)C[C@@H]1C[C@@H](C/C=C(\C)[C@@H](O[C@H]3C[C@H](OC)[C@@H](O[C@H]4C[C@H](OC)[C@@H](NC)[C@H](C)O4)[C@H](C)O3)[C@@H](C)/C=C/C=C3\CO[C@@H]4[C@H](O)C(C)=C[C@@H](C(=O)O1)[C@]34O)O2,,34 µM (active)

# Target: human Tyrosine Protein Kinase Receptor Tie-2 (Tie2), TEK (gene 7010) (UniProt Q02763)
# Sequence (Q02763 whole entry, looked up): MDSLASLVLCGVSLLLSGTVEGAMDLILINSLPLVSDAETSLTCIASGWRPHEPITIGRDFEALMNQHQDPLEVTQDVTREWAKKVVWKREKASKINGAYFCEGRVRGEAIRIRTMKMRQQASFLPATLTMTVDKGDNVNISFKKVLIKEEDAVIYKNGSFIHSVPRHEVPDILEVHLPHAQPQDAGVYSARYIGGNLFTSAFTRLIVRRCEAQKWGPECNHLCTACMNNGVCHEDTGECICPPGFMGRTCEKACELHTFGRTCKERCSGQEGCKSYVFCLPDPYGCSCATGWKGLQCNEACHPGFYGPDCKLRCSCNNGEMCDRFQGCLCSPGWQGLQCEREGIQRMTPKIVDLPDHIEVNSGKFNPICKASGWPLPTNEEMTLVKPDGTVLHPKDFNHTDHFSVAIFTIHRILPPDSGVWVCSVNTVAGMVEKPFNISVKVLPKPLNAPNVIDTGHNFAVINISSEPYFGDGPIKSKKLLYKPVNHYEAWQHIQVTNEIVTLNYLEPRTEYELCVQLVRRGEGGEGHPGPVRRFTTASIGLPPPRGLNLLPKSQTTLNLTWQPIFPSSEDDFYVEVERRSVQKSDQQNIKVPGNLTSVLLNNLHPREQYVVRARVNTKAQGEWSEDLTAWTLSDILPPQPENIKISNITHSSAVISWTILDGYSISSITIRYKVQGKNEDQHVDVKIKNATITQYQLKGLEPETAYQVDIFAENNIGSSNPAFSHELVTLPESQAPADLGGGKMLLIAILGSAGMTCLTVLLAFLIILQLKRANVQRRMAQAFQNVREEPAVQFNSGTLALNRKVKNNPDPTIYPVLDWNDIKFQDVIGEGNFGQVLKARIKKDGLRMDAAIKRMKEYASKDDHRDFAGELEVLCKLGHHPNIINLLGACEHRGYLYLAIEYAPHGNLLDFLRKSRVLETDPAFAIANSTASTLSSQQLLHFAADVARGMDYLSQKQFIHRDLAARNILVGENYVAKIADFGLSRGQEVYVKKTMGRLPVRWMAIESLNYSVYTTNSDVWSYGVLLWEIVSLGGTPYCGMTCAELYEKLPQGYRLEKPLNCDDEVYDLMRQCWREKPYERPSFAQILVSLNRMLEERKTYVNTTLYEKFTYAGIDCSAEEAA
# Assay: NVS_ENZ_hTie2: NovaScreen (NVS) Enzymatic Assay for human Tyrosine Protein Kinase Receptor Tie-2 (Tie2) (AID 2283225)
# Summary of the method: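 Recombinant human Tie2 kinase activity was read cell-free by fluorescence with electrophoretic mobility shift, 1 hour after dosing. The screen used 25 uM in duplicate, then concentration-response up to 50 uM. Signal loss was scored against DMSO.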
Compound,outcome,AC50
CCCCOC(=O)c1ccccc1C(=O)O,inactive,
S=C1NCCN1,inactive,
O=[N+]([O-])c1cc(C(F)(F)F)c(Cl)c([N+](=O)[O-])c1Nc1ncc(C(F)(F)F)cc1Cl,inactive,
C=C(C)[C@H]1Cc2c(ccc3c2O[C@@H]2COc4cc(OC)c(OC)cc4[C@@H]2C3=O)O1,inactive,
CC[C@H](C)[C@H]1O[C@]2(C=C[C@@H]1C)C[C@@H]1C[C@@H](C/C=C(\C)[C@@H](O[C@H]3C[C@H](OC)[C@@H](O[C@H]4C[C@H](OC)[C@@H](NC)[C@H](C)O4)[C@H](C)O3)[C@@H](C)/C=C/C=C3\CO[C@@H]4[C@H](O)C(C)=C[C@@H](C(=O)O1)[C@]34O)O2,inactive,
CN(C)[C@@H]1C(=O)C(C(N)=O)=C(O)[C@@]2(O)C(=O)C3=C(O)c4c(O)cccc4[C@@](C)(O)[C@H]3[C@H](O)[C@@H]12,,7.51 µM (active) and 13.4 µM (active) and 8.19 µM (active)
